From PubChem
SMN2 splice up – qHTS Assay for Enhancers of SMN2 Splice Variant Expression; 210,000 tested, 2.8% active; Potency, µM (series often up to 46.1 µM), inactives show at the top dose activity change, positive = activation, most hits filed as activators; HEK293 SMN2-luciferase splicing reporter, luminescence, 30-36 h; note: % of control where 0% means no effect; nearly all actives have a fitted effect of over 55% in size
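qHTS luciferase splicing reporter: luminescence rises when SMN2 exon 7 is included in transfected HEK293 cells. Compound exposure lasted 30-36 h at 37C, with 4.5 mM final sodium butyrate as control, followed by a ONE-Glo read.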
NPC1 prom act – qHTS Assay for NPC1 Promoter Activators | Huh7 NPC1 promoter luciferase reporter, 24 h | Potency, µM (series often up to 9.22 µM), for the others: top-dose activation, actives largely listed as activators | 320,000 tested, 2.4% active | AID 485313, 2010; note: % of control where 0% means no effect; nearly all actives have a fitted effect of over 60% in size
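Stably transfected Huh7 (NPC1 promoter→luciferase), 1500 cells/well in Opti-MEM + 10% FBS, 2 h settle, then compound 24 h at 37 °C. Luminescence after 10 min with Amplite reagent.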
Rab9 prom act – qHTS Assay for Rab9 Promoter Activators; Huh7 Rab9 promoter-luciferase reporter, luminescence, 24 h; Potency, µM (top dose mostly 9.22 µM), inactives show at the highest dose activation, negative = inhibition, usual class: activators; 320,000 tested, 2.8% active; note: % of control where 0% means no effect; nearly all actives have a fitted effect of over 60% in size
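Luminescence from Amplite-detected luciferase (10 minutes, ambient) reports Rab9 promoter activation. Before that, stable Rab9-luciferase Huh7 cells (1500/well, reduced-serum OP-MEM I plus 10% FBS) were exposed to compound for 24 hours at 37C.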
FLuc modulator – qHTS profiling assay for firefly luciferase inhibitor/activator using purifed enzyme and Km concentrations of substrates (counterscreen for miR-21 project). Luciferin 4-monooxygenase (Photinus pyralis), P08659. purified FLuc, Km substrates, luminescence inhibition. Potency, µM (doses to about 57.5 µM), for the others: at the highest dose activity change, negative = inhibition, usual class: inhibitors. 360,000 tested, 6.9% active;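 note: plate controls were vehicle for no effect and reference inhibitor for full effect; nearly all actives have a fitted effect of over 55% in size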
Target sequence (P08659 whole entry, looked up): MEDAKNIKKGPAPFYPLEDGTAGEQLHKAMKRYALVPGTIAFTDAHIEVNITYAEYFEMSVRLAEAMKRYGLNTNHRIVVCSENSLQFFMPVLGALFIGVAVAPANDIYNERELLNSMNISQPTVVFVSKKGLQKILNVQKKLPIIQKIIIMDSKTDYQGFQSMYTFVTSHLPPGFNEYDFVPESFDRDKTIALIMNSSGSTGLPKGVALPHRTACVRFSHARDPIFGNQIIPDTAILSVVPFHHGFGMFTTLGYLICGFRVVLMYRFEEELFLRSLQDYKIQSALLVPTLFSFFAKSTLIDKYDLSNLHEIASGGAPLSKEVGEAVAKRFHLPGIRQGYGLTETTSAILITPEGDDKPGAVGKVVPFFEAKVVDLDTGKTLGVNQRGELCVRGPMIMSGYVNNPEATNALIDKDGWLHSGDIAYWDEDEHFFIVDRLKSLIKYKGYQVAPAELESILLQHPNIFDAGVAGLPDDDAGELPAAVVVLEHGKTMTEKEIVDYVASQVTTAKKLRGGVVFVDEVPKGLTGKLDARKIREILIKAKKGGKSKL
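Purified P. pyralis luciferase, 10 nM final, with Km-level 10 uM D-luciferin and 10 uM ATP in 50 mM Tris acetate pH 7.5, 10 mM Mg acetate, 0.01% Tween-20, 0.05% BSA; 6-point qHTS titration about 60 µM downward; luminescence read.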
ELG1 repair inh – qHTS screen for small molecules that inhibit ELG1-dependent DNA repair in human embryonic kidney (HEK293T) cells expressing luciferase-tagged ELG1; HEK293T ELG1-luciferase reporter, luminescence, 16 h; DNA damage induced by 5-fluorouridine; 330,000 tested, 2.3% active; Potency, µM (series often up to 46.1 µM), without a hit: at the highest dose activity change, negative = inhibition, hits mostly inhibitors; note: % is set by controls: 0 for no effect and ±100 for the full control effect; nearly all actives have a fitted effect of over 55% in size
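Step one: seed 2,000 cells per well. Step two: pin-transfer compound or DMSO alongside 5-fluorouridine. Step three: incubate 16 hr, 37 °C, 5% CO2. Step four: add ONE-Glo, wait 30 min, read luminescence.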
ELG1 genotox – qHTS screen for small molecules that induce genotoxicity in human embryonic kidney (HEK293T) cells expressing luciferase-tagged ELG1 | HEK293T ELG1-luciferase reporter, luminescence, 16 h | 330,000 tested, 1.3% active | AID 504466, 2011 | Potency, µM (doses to about 46 µM), for the others: top-dose activity change, positive = activation, most hits filed as activators; note: % of control where 0% means no effect; nearly all actives have a fitted effect of over 60% in size
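Quantitative HTS format in 1536-well plates. HEK293T ELG1-luciferase reporter cells receive test compound and are incubated 16 hr at 37 °C, 5% CO2; ONE-Glo added, 30 min room temperature, then luminescence read.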
* marks the source's active call; other numbers are inactive results; [ ] = another dose, or the depositor's remark. A selection: hits, their analogues and other compounds. The true share with any hit is near 9.3%. Calls come from the whole dose curve; as a rule, active = well fitted curve in the direction sought with a large enough effect; inconclusive = small, poorly fitted or top-dose-only effect, or another doubt; inactive = no such curve, though single readings can be large; an effect the other way counts as inactive or inconclusive. Potency is the fitted concentration of half-maximal effect.

How did COc1ccc(C(=O)Nc2nnc(C(F)(F)F)s2)cc1 do in these assays?
SMN2 splice up: 5µM*; NPC1 prom act: 1.8µM*; Rab9 prom act: 2.5µM*; FLuc modulator: 5.4µM*; ELG1 repair inh: inconclusive; ELG1 genotox: inconclusive

What do the screens show for `Cc1ccc(NC(=O)Cn2cccc2)c(Br)c1`?
SMN2 splice up: 14%; NPC1 prom act: 1%; Rab9 prom act: 15%; FLuc modulator: -7%; ELG1 repair inh: inconclusive; ELG1 genotox: 8%

Results for COc1ccc(NC(=O)CSc2nccn2Cc2ccccc2)c(OC)c1 ?
NPC1 prom act: 1%; Rab9 prom act: 6%; FLuc modulator: -25%; ELG1 repair inh: inconclusive; ELG1 genotox: 7%

What do the screens show for `COc1ccccc1NS(=O)(=O)c1ccc(C(=O)NCc2ccco2)cc1`?
ELG1 repair inh: -20%; ELG1 genotox: -2%

What do the screens show for `COc1ccc2c(c1)OC/C(=C/c1ccc(O)c(O)c1)C2=O`?
SMN2 splice up: 3%

What do the screens show for `Cc1cccc(Nc2nc(N)nc(CN3CCN(Cc4ccc5c(c4)OCO5)CC3)n2)c1`?
SMN2 splice up: 12%; NPC1 prom act: -3%; Rab9 prom act: -1%; FLuc modulator: 0%; ELG1 repair inh: inconclusive; ELG1 genotox: 0%

Results for COc1cccc(C(=O)CN2CCN(S(=O)(=O)c3cccc([N+](=O)[O-])c3)CC2)c1 ?
SMN2 splice up: -7%; NPC1 prom act: 2%; Rab9 prom act: -8%; FLuc modulator: 0%; ELG1 repair inh: 21%; ELG1 genotox: 1%

Results for CNC(=O)COc1ccc(C=O)cc1OC ?
SMN2 splice up: -35%; NPC1 prom act: -1%; Rab9 prom act: -8%; FLuc modulator: 0%; ELG1 repair inh: 21%; ELG1 genotox: 3%

How did CCc1ccc(-c2nc3cc(NC(=O)c4ccc(C)c(C)c4)ccc3o2)cc1 do in these assays?
SMN2 splice up: -22%; FLuc modulator: -1%

Results for c1cncc(-c2nc(NCc3ccc4c(c3)OCO4)c3ccccc3n2)c1 ?
NPC1 prom act: 3%; Rab9 prom act: -1%; FLuc modulator: inconclusive; ELG1 repair inh: 21µM*; ELG1 genotox: -9%

Results for COCCCNC(=S)Nc1ccc(N2CCCCC2)cc1 ?
SMN2 splice up: 16%; NPC1 prom act: 11%; Rab9 prom act: 13%; FLuc modulator: -6%; ELG1 repair inh: 10%; ELG1 genotox: 4%

Results for Cc1cc(C)cc(NC(=O)c2cc(C)n(Cc3cccs3)c2C)c1 ?
NPC1 prom act: 1.1µM*; Rab9 prom act: 0.71µM*; FLuc modulator: 0.34µM*; ELG1 repair inh: inconclusive; ELG1 genotox: inconclusive

What do the screens show for `CC1CCN(c2nc3ccc(C(=O)NCc4ccccc4Cl)cc3s2)CC1`?
SMN2 splice up: -10%; FLuc modulator: 6.7µM*

What do the screens show for `Clc1ccc(-n2ncc3c(NCCCn4ccnc4)ncnc32)cc1`?
SMN2 splice up: 22%; NPC1 prom act: inconclusive; Rab9 prom act: inconclusive; FLuc modulator: 11µM*; ELG1 repair inh: inconclusive; ELG1 genotox: 8.2µM*

How did S=C(Nc1ccccc1Cl)N1CCC(c2ccccc2)C1 (configuration not stated) do in these assays?
SMN2 splice up: 13µM*; NPC1 prom act: 3.5µM*; Rab9 prom act: 2.8µM*; FLuc modulator: 24µM*; ELG1 repair inh: inconclusive; ELG1 genotox: inconclusive
